Here are results for one sequence from paper PMC7862700, “An all-to-all approach to the identification of sequence-specific readers for epigenetic DNA modifications on cytosine”.

Test in all cases: DAPPL (digital affinity profiling via proximity ligation, sequencing); 10 mM Tris-HCl pH 7.5, 50 mM NaCl, 1 mM DTT, 4% glycerol, room temperature, 30 min; GST-TFs on glutathione beads, 16-mer random dsDNA library, 0.1% formaldehyde crosslink after washing; high values mean tight binding
Holding throughout (settings): protein: recombinant; tags: N-terminal GST; dsDNA, one strand shown

In one assay the target is T1, FLI1 (Homo sapiens, UniProt Q01543 1-452).
T1 sequence: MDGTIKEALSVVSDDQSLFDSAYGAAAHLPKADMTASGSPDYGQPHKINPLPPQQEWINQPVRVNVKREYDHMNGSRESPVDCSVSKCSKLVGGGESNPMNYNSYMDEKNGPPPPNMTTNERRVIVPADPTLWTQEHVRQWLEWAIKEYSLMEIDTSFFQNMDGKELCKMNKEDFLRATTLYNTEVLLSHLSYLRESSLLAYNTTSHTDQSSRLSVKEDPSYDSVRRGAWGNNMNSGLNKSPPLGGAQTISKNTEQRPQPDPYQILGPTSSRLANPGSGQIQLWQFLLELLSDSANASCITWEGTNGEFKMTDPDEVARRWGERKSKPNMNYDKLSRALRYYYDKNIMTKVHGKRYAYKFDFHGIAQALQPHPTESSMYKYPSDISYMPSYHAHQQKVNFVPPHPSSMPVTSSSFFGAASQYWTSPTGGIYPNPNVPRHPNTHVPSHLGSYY
The method, boiled down:
(§1)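 Pools of DNA-barcoded human transcription factors, expressed in yeast as GST fusions on glutathione beads and combined with a tag-only sample, were incubated with 200 nmole of a 16-mer random double-stranded DNA library. Incubation took 30 min at room temperature in Tris/NaCl/DTT/glycerol buffer and was followed by washing, 0.1% formaldehyde crosslinking, proximity ligation (BsaI/T4 ligase, 1 h, 37 °C), PCR amplification and sequencing on an Illumina NextSeq500. Binding signal is the ratio of a hexamer's read frequency for a factor to its frequency for the tag-only sample.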

The target in another assay is T2, ELK1 (Homo sapiens, UniProt P19419 1-428).
T2 sequence: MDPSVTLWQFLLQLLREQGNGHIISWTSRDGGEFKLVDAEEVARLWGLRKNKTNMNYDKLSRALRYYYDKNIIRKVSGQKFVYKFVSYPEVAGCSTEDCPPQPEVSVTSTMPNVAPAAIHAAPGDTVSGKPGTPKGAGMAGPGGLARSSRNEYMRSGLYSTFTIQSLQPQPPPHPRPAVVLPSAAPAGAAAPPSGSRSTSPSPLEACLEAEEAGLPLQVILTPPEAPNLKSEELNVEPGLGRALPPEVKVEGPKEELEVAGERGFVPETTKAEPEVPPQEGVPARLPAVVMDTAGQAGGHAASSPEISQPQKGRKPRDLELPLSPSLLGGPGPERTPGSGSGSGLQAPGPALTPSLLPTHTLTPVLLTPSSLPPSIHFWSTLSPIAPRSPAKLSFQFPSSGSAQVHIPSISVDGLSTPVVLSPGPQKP
The essentials: as §1

The next assay concerns the target ELF1 (Homo sapiens, UniProt P32519 1-619). The method, boiled down: as §1
The target of another assay is SPIB (Homo sapiens, UniProt Q01892 1-262). The essentials: as §1
Another assay has as its target ETV5 (Homo sapiens, UniProt P41161 1-510). The essentials:
as §1

Another assay deals with T3, SPIC (Homo sapiens, UniProt Q8N5J4 1-248).
T3 sequence: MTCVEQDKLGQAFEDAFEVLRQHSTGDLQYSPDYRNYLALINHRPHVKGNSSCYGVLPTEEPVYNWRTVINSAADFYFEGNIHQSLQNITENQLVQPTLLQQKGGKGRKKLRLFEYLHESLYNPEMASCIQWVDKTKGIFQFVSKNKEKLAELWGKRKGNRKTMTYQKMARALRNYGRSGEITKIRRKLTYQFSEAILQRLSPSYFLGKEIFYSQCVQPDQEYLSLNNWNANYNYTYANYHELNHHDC
The method, boiled down:
as §1

A further assay has as its target ELF4 (Homo sapiens, UniProt Q99607 1-663). The method, boiled down: as §1
In another assay the target is T4, ERF (Homo sapiens, UniProt P50548 1-548).
T4 sequence: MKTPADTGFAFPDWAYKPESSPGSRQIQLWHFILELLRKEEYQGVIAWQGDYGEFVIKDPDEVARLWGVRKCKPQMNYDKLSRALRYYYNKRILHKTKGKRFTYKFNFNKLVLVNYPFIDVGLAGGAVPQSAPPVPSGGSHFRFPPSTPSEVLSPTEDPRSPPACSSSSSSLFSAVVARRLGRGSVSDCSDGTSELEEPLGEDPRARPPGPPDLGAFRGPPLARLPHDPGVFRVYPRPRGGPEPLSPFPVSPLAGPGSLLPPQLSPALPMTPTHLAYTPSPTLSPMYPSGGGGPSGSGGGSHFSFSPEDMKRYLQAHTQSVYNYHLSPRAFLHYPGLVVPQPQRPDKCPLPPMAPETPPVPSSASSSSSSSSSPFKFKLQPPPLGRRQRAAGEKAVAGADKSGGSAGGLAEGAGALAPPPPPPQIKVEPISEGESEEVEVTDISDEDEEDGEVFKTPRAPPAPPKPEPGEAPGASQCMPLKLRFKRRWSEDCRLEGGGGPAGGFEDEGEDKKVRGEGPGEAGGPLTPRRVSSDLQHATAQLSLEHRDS
The method, boiled down:
as §1

Chain of ETV5 (P41161 whole entry): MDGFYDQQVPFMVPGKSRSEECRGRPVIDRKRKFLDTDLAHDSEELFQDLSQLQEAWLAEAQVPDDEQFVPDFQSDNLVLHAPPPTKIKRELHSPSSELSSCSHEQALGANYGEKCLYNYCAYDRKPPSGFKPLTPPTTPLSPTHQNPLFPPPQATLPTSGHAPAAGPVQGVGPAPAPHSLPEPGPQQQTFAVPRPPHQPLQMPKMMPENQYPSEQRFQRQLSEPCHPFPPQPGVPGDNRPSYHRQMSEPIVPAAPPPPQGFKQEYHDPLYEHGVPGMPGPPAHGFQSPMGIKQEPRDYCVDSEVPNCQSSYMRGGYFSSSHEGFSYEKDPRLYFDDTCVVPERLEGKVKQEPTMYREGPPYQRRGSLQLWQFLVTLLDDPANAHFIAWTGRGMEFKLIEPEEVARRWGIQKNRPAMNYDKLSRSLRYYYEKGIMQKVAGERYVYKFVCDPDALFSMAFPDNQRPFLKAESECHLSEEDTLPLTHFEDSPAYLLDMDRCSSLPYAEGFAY
Chain of ELF4 (Q99607 whole entry): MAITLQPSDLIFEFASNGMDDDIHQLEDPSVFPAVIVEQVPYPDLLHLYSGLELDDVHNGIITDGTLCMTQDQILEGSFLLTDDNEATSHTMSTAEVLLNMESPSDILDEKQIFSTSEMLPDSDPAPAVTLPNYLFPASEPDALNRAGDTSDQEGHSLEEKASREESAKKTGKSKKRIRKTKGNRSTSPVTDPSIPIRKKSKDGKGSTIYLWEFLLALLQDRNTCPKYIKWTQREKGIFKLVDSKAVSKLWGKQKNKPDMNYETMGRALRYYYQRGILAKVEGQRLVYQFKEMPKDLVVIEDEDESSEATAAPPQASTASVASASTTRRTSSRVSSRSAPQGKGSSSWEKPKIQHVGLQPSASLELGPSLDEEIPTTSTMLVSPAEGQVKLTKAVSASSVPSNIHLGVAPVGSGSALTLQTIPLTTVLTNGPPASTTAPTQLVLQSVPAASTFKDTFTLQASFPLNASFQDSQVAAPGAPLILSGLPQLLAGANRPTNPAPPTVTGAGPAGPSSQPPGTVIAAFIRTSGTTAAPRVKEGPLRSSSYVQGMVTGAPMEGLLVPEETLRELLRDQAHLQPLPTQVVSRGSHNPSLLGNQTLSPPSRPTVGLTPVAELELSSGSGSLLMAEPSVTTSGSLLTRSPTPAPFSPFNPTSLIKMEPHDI
Chain of ELF1 (P32519 whole entry): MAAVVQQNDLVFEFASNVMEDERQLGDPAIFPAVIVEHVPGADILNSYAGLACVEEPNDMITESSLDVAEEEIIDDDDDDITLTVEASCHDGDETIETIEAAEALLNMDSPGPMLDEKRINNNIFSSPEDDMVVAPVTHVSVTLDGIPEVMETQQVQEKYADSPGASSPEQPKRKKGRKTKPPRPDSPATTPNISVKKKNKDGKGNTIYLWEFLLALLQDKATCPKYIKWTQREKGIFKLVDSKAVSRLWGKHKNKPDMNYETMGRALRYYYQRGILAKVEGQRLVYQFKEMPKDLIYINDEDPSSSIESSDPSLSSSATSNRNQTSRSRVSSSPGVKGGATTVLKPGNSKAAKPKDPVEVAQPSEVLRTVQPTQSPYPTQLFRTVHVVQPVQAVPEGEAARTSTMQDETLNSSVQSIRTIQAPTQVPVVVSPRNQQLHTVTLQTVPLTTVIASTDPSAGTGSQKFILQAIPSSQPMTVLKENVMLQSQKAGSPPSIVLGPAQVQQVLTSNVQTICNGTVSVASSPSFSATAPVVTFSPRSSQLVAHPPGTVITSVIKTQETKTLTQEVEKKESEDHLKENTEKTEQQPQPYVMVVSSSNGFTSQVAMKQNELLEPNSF
Chain of SPIB (Q01892 whole entry): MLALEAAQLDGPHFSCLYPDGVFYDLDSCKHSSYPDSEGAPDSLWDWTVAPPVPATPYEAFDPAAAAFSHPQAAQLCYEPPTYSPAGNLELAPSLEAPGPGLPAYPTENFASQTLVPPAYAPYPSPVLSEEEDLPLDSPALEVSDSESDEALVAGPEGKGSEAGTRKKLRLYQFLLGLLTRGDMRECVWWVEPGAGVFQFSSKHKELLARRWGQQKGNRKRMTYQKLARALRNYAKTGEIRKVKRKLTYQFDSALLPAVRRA

Take CATCCA: the binding signal in the assay with FLI1 is 1.01 fold enrichment (6-mer frequency, TF over GST control); with ELK1, 1.06 fold enrichment (6-mer frequency, TF over GST control); with ELF1, 1.02 fold enrichment (6-mer frequency, TF over GST control); with SPIB, 1 fold enrichment (6-mer frequency, TF over GST control); with ETV5, 1.01 fold enrichment (6-mer frequency, TF over GST control); with SPIC, 1.05 fold enrichment (6-mer frequency, TF over GST control). Further, the binding signal in the assay with ELF4 was 1.02 fold enrichment (6-mer frequency, TF over GST control); in the assay with ERF, 1.01 fold enrichment (6-mer frequency, TF over GST control).
